Results on 96 compounds are retold here after PubChem BioAssay AID2013 (Sanford-Burnham Center for Chemical Genomics, 2009).

“And” between values parts separate entries of the source, which are not always exact repeats. Identical values can stand only once. Out of some 290,000 compounds screened, about 370 (0.13%) were called active.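 Rule for the calls: active = spots per cell inhibited over 60%, with over 100 cells counted and total cytoplasm intensity under 500,000; inconclusive = wells with under 100 cells, flagged as likely toxic; inactive = the rest.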 Only a selection was taken, and actives are over-represented in it overall. Entries with a potency or affinity are not part of this list. Some compounds were tested as several samples or in several runs, with calls that do not always agree.

The assay deals with G-protein coupled receptor 55 (Homo sapiens) (UniProt Q9Y2T6). Kind of assay: GPR55 antagonists blocking LPI-driven arrestin recruitment, primary screen, imaging, U2OS, beta-arrestin-GFP, LPI agonist (AID 2013).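 Note: U2OS cells stably carrying GPR55 and arrestin-GFP stimulated by 5 µM LPI near EC80; imaged beta-arrestin-GFP aggregate spots per cell after agonist stimulation; plate controls were LPI-stimulated DMSO wells for no effect and DMSO wells without LPI for full effect.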 As to conditions: U2OS GPR55 beta-arrestin-GFP translocation imaging, LPI antagonism; at 10 µM; stronger effect = higher value.
Chain of G-protein coupled receptor 55 (Homo sapiens) (Q9Y2T6 whole entry, looked up): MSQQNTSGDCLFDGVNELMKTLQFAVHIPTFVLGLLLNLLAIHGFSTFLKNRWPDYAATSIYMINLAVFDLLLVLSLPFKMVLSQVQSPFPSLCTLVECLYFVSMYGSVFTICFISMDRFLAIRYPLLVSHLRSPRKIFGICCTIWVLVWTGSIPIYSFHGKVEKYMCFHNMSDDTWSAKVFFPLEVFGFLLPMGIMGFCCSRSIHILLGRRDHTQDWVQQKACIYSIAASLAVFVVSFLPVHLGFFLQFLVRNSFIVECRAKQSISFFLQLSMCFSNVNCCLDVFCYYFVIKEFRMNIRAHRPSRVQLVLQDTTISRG
Turning to `COc1cccc(C(c2nnnn2Cc2ccco2)N2CCN(c3cccc(C)c3C)CC2)c1OC` (stereo unspecified), the inhibition – broadly, the relative decrease from the control value, in per cent – is 99.7% (active). Regarding `O=C(O)CNS(=O)(=O)c1ccc(F)cc1`, the inhibition is 0.5% (inactive). As for `Cc1ccc(C)c(NC(=O)CN(C)C(=O)/C=C/c2ccco2)c1`, the inhibition was -6.6% (inactive). Turning to `COc1ccc(C(=O)NCC2(c3ccc(OC)c(OC)c3)CCCC2)c(OC)c1`, the inhibition was -8.5% (inactive). In the case of `CC(C)(C)c1ccc(S(=O)(=O)Nc2ccc(Cc3ccncc3)cc2)cc1`, the inhibition was 80.2% (active). With `Cc1cc(C)n2nc(-c3ccccc3)c(-c3ccccc3)c2n1` the figure was 7.9% (inactive); with `COC(=O)c1c(NC(NC(=O)CC(C)C)C(Cl)(Cl)Cl)sc2c1CCC2` (stereo unspecified), 60% (inactive). Turning to `Cc1cccc(C(=O)Oc2ccc(/C=N/NC(=O)c3ccc(O)cc3)cc2)c1`, the inhibition is 0.3% (inactive). As for `Cc1ccc(S(C)(=O)=NS(=O)(=O)c2cccc3nsnc23)cc1` (stereo unspecified), the inhibition is 5% (inactive). For `COc1ccc(CN2C(=O)/C(=C/c3ccc(-c4ccc(Cl)c(C(=O)O)c4)o3)SC2=S)cc1`, the inhibition was 34.2% (inactive). As for `N#Cc1ccccc1NC(=O)CN1CCOCC1`, the inhibition is 9.8% (inactive). Consider `COc1ccc(C(CCNC(C)c2ccccc2)C(C)C)cc1` (stereo unspecified), for which the inhibition is 15.3% (inactive). As for `CCN1C(=S)N[C@@H](c2cccc(F)c2)C(C(=O)OC)=C1C`, the figure is 4.1% (inactive); as for `COc1ccccc1NC(=O)Nc1ccnn1C1CCCCC1`, 0.2% (inactive).

With `O=C1/C(=C/c2cccnc2)SC(=S)N1C1CCS(=O)(=O)C1` (stereo unspecified), the inhibition was 3.6% (inactive). Turning to `C=CCN(c1ccccc1)S(=O)(=O)c1c(C)[nH]c(=O)[nH]c1=O`, the inhibition was 0.3% (inactive).

Regarding `O=C(O)CSc1ncnc2scc(-c3ccccc3)c12`, the inhibition was 3.8% (inactive). As for `N[C@@H](Cc1cc(I)c(Oc2ccc(O)c(I)c2)c(I)c1)C(=O)O`, the figure is 6.9% (inactive) and 99.2% (active). For `COc1ccc(C(=O)C2CCCN(Cc3cn(C)nc3-c3ccccc3)C2)cc1F` (stereo unspecified), the inhibition was 4.8% (inactive). Consider `Cc1cc(C)nc(NNC(=O)NC2CCCCC2)n1`, for which the inhibition was -10.6% (inactive). In the case of `COc1ccc(C)cc1NC(=O)c1ccc(OC(F)F)cc1`, the inhibition was 3.1% (inactive). As for `O=C(NCc1ccccc1)c1ccc(C2SCC(=O)N2Cc2ccccc2)cc1` (stereo unspecified), the inhibition was 4.1% (inactive). Take `COc1ccc(Cl)cc1-n1c(C)cc(C=O)c1C`: the inhibition was -3.7% (inactive). As for `CCCN1C(=O)/C(=C/c2c(N3CCNC(=O)C3CC(=O)OCC)nc3c(C)cccn3c2=O)SC1=S` (stereo unspecified), the figure is 88.9% (active). Turning to `CC12CCC(C(=O)N(Cc3ccccc3)Cc3ccccc3)(OC1=O)C2(C)C` (stereo unspecified), the inhibition was 3.1% (inactive).

Regarding `O=C(Nc1ccc(N2CCOCC2)cc1)c1cc(-c2ccncc2)nc2ccccc12`, the inhibition was 15.8% (inactive).

With `CCCCCn1c(N)c(-c2nc3ccccc3o2)c2c([N+](=O)[O-])nn(CC)c(=O)c21`, the inhibition was 13.1% (inactive).

As to `COc1ccc(/C=C2\SC(=O)N(CC(=O)NC3C=CS(=O)(=O)C3)C2=O)cc1` (stereo unspecified), the inhibition was 14.8% (inactive). Consider `Clc1nc(CN2CCOCC2)nc2sc3c(c12)CCC3`, for which the inhibition was 19% (inactive).

Consider `C[N+]1=C(/C=C/Nc2ccccc2Cl)C(C)(C)c2ccccc21`, for which the inhibition was 0.9% (inactive). With `CC(C)(C)c1ccc(C(=O)Nc2ccc(C(=O)N3CCOCC3)cc2)cc1` the figure was 13% (inactive); with `Cc1ccc(C)c(NC(=O)c2ccccc2O)c1`, 10.8% (inactive); with `CN1C(=O)/C(=C\c2cc(N=Nc3ccccc3)ccc2O)SC1=S`, 19.5% (inactive).

Consider `COc1ccc(CCNC(=O)C/C(C)=N/NC(=O)c2ccc([N+](=O)[O-])cc2Cl)cc1OC`, for which the inhibition was 5.9% (inactive). For `COC(=O)c1cc2c(C)c(C)c3ccccn3c-2c1C(=O)OC`, the inhibition was 12.8% (inactive). As for `CSc1nc(Cl)c(C#N)c(-c2ccc(C)cc2)n1`, the figure is 68.5% (active); as for `COCCCNC(=O)c1ccc([N+](=O)[O-])c(Cl)c1`, 2.9% (inactive).

For `CCOC(=O)c1sc(NC(=O)c2cc(-c3ccccc3C)nc3ccccc23)c(C#N)c1C`, the inhibition was -36.6% (inactive). With `CC(C)N(C=O)C1(C(=O)NC2CCCCC2)CCCCC1`, the inhibition was 5.3% (inactive).

On to `C#CCn1c(CCNC(=O)c2ccco2)nc2ccccc21`, for which the inhibition was -12.6% (inactive). As for `COC(=O)c1cc2c(=O)n3cccc(C)c3nc2n(Cc2cccnc2)c1=N`, the figure is -5.2% (inactive); as for `COc1ccc(S(=O)(=O)N2CCCOC2CNC(=O)C(=O)NCc2ccccc2F)cc1C` (stereo unspecified), 22% (inactive); as for `Fc1ccc2[nH]c3c(N4CCN(c5ccccc5)CC4)ncnc3c2c1`, -5.9% (inactive). For `[N-]=[N+]=NC[C@H](c1ccccc1)N1CCN(Cc2ccccc2)CCC1=O`, the inhibition was 9.8% (inactive). On to `COc1cccc(Nc2cc(C)c3ccccc3n2)c1`, for which the inhibition was 6.5% (inactive). With `Cc1ccc(-n2nc(C)c(=O)c(-c3ccccc3)c2NC(=O)C(C)C)cc1` the figure was 11.6% (inactive); with `O=C(O)c1cccc(Nc2cc(Cl)c3nonc3c2[N+](=O)[O-])c1`, -6.5% (inactive). Consider `CCOc1ccc(OCc2ccc(C(=O)N3CCCCC3)o2)cc1`, for which the inhibition was 18.5% (inactive).

For `O=C(NC1CCN(Cc2ccc(F)cc2)CC1)c1ccccc1`, the inhibition is 6.4% (inactive).

`Cc1ccc(-n2c(C)csc2=N)cc1`: the inhibition was 6.4% (inactive).

Regarding `CCOC(=O)C(C(=O)OCC)c1cc(Br)c2noc3c2c1C(=O)c1ccccc1-3`, the inhibition was -10.2% (inactive). With `O=C(NCc1ccccn1)c1ccc2nc(C3CCCCC3)oc2c1` the figure was -4.5% (inactive).

As for `CC(C)=CC(=O)OCc1csc(CC(=O)Nc2ccccc2C)n1`, the inhibition is 8.4% (inactive). Take `COC(=O)C1=C(C)N(Cc2ccccc2)C(=O)N[C@H]1c1cccc(C(F)(F)F)c1`: the inhibition is 6.8% (inactive).

For `Nn1c(CSc2nc3ccccc3o2)nnc1CSc1nc2ccccc2o1`, the inhibition was 2.1% (inactive). On to `O=C1CSC(c2cccc(Cl)c2Cl)N1c1ccccn1` (stereo unspecified), for which the inhibition was 13% (inactive). Take `CNc1oc(C)nc1S(=O)(=O)c1ccccc1`: the inhibition is -6.5% (inactive). For the compound `c1ccc(-c2nc(-n3ccnc3)nc(-n3ccnc3)n2)cc1`, the inhibition was 4.8% (inactive).

`Cc1ccc(-c2csc3ncnc(SCc4ccc(C(=O)O)cc4)c23)cc1`: the inhibition is 10% (inactive).

With `CCOc1ccccc1NC(=O)NCCc1c[nH]c2ccccc12`, the inhibition was 5.7% (inactive). For the compound `O=C(NC1CCCCC1)C(c1ccco1)N(C(=O)C(F)(F)F)C1CC1` (stereo unspecified), the inhibition is -2.5% (inactive). As to `COc1ccc(-c2noc(-c3ccccc3-c3ccccc3)n2)cc1`, the inhibition was 10.6% (inactive). As for `Cc1cc2c(cc1S(=O)(=O)Nc1cccc(F)c1)n(C)c(=O)c(=O)n2C`, the figure is -13.1% (inactive). Take `C=CCN1C(=O)N/C(=C/c2ccc(C)o2)C1=O`: the inhibition was 6.7% (inactive). Regarding `CCCCn1c(N)c(-c2nc3ccccc3o2)c2c([N+](=O)[O-])nn(CC)c(=O)c21`, the inhibition is 4.8% (inactive). Turning to `CNC(=S)NC1(C)CCS(=O)(=O)C1` (stereo unspecified), the inhibition is -1.4% (inactive).

In the case of `CC1CN(S(=O)(=O)c2ccc(NC(=O)CCN3C(=O)c4ccccc4C3=O)cc2)CC(C)O1` (stereo unspecified), the inhibition was 4.4% (inactive). As for `COc1ccc(C2c3ccc(O)cc3Oc3ncn(CCCO)c(=N)c32)cc1` (stereo unspecified), the inhibition is 22% (inactive).

Regarding `COc1ccc(-c2sc(Nc3ccccc3)n[n+]2-c2ccc(F)cc2)c(OC)c1OC`, the inhibition was 30% (inactive). With `Cc1cc(NC(=O)NC2CCCN2S(=O)(=O)c2ccc(Cl)cc2)no1` (stereo unspecified) the figure was 8.3% (inactive); with `CCOC(=O)c1cnc2c(c(C)nn2C)c1Oc1cc(Cl)cc(Cl)c1`, -4.2% (inactive); with `Cc1ccc(N2C(=O)C3CCCN3C2=S)cc1C` (stereo unspecified), 3.3% (inactive).

For `Cc1[nH]nc(SCC(=O)N2CCCCC2)c1[N+](=O)[O-]`, the inhibition is -23.3% (inactive). As to `C=CS(=O)(=O)c1ccc(Oc2ccc(S(=O)(=O)C=C)cc2)cc1`, the inhibition was 70.4% (active). On to `CC(=O)Nc1ccc(C(=O)OCC(=O)Nc2ccccc2Sc2ccccc2)cc1`, for which the inhibition is 16.2% (inactive). As for `CCN(CC(O)CON=C1c2ccccc2-c2ccccc21)S(=O)(=O)c1ccc(Cl)cc1` (stereo unspecified), the figure is 80.9% (active); as for `COc1cc(-c2cc(C(=O)Nc3ccccc3N3CCOCC3)c3ccccc3n2)cc(OC)c1OC`, 17.1% (inactive). As to `NS(=O)(=O)c1ccc(NNC(=O)c2ccccc2C(=O)O)cc1`, the inhibition is 6.3% (inactive). With `N#CCSc1ccsc1C(=O)Nc1ccc(F)cc1` the figure was 2.6% (inactive). For the compound `Cc1c(Br)cc(C(=O)NCCCN2CCOCC2)c(C)c1C`, the inhibition was -19.3% (inactive). In the case of `O=C(OCc1nnc(-c2ccccc2)o1)C12CC3CC(CC(Br)(C3)C1)C2`, the inhibition was 0.4% (inactive).

On to `c1ccc(-c2ccc(-c3nccc4ccccc34)[nH]2)cc1`, for which the inhibition is 36% (inactive). Turning to `Cc1c(Nc2cc(N3CCOCC3)c3nonc3c2[N+](=O)[O-])c(=O)n(-c2ccccc2)n1C`, the inhibition was 18.1% (inactive). On to `COc1ccc(NC(=S)N(CCCN2CCOCC2)Cc2ccccn2)cc1`, for which the inhibition is -18.2% (inactive).

With `Cc1cc(C)c2nc(-c3ccccn3)cc(C(=O)Nc3cc(C)on3)c2c1`, the inhibition was 1.5% (inactive). Consider `CC(C)N(C(=O)CSc1nc2ccccc2n1Cc1ccccc1)C(C)C`, for which the inhibition was 2% (inactive).

`Cc1ccc(NC(=O)C2C3C=CC4(O3)C2C(=O)N(CCCN2CCCCC2)C4C(=O)NC2CCCCC2)cc1C` (stereo unspecified): the inhibition was 1.2% (inactive). As for `O=C1NC(=O)/C(=C\c2cn(CC(=O)N3CCOCC3)c3ccccc23)S1`, the inhibition is -3.8% (inactive).

With `COc1ccc(N2C(=O)CSC23C(=O)N2c4c(cccc43)C(C)=CC2(C)C)cc1` (stereo unspecified), the inhibition was -6.8% (inactive).

On to `O=C(COC(=O)c1cc(=O)[nH]c(=O)[nH]1)Nc1cccc(S(=O)(=O)N2CCCCC2)c1`, for which the inhibition is -7.4% (inactive). Take `O=C(CSc1ncccn1)N1CCN(S(=O)(=O)c2ccccc2)CC1`: the inhibition is 9.7% (inactive).

For `Cc1cc(NC(=O)CN(C)S(=O)(=O)c2cnc[nH]2)ccc1Br`, the inhibition was 0.7% (inactive).

Regarding `Cc1ccc(Cn2cc(SCC(=O)Nc3nccs3)c3ccccc32)cc1`, the inhibition is 2.5% (inactive). As for `c1ccc(-c2noc(CSc3nnc(Cc4cccs4)n3-c3ccccc3)n2)cc1`, the inhibition was 0.4% (inactive). With `COC(=O)c1cc2n3ccccc3c(C)c(-c3ccccc3)c-2c1C(=O)OC` the figure was 6.5% (inactive); with `CCn1nc([N+](=O)[O-])c2c(-c3nc4ccccc4o3)c(N)n(CCCOC)c2c1=O`, 98.4% (active).
